The results in this text go back to PubChem BioAssay (NCATS).

Inconclusive results are not listed. A call without a number means that no potency is given here. Activity calls are given as the source filed them. Calls follow the shape of the dose curve; as a rule, active = well fitted inhibition curve with a large enough effect; inconclusive = small, poorly fitted or top-dose-only effect; inactive = no such curve, though single readings can be large or run the other way.
Potency is read from the fitted curve at half-maximal effect.

The assay deals with Zika virus NS2B-NS3 protease (unlinked complex). Nature of the assay: Primary screen GU Rhodamine qHTS for Zika virus inhibitors: Unlinked NS2B-NS3 protease assay (AID 1347159). Also: nearly all actives have a fitted effect of over 60% in size. The conditions noted are these: Recombinant ZIKV NS2B-NS3 protease, Rhodamine110 substrate fluorescence; series mostly up to 107 µM. The source says: Avindra Nath, Ph.D., National Institute of Neurological Disorders and Stroke (NINDS), Bethesda, MD
Radhakrishnan Padmanabhan, Ph.D., Georgetown University (GU), Washington D.C.
Zika Virus causes congenital defects, including microcephaly and is associated with Guillain-Barre syndrome, eningoencephalitis and myelitis in infected adult. […] Using a target-based approach, we hope to establish a screening paradigm to uncover novel, cell-active NS2B-NS3 protease (Zika Virus) specific inhibitors from NCATS' collection of small molecules using qHTS.
Four assay panel was created to identify potential Zika Virus inhibitors. Namely, (1) GU unlinked NS2B-NS3 AMC tagged protease qHTS, (2) GU unlinked NS2B-NS3 Rhodamine tagged protease qHTS, (3) NINDS linked NS2B-NS3 AMC tagged protease qHTS, (4) NINDS linked NS2B-NS3 Rhodamine tagged protease qHTS. Active compounds were re-acquired and re-screened to confirm inhibition. Inhibitors were further screened against various confirmatory and counterscreens in dose response format.
Early Translation Branch (ETB)
National Center for Advancing Translational Sciences (NCATS), Rockville, MD
National Institute of Health (NIH), Bethesda, Maryland
Padmanabhan lab provided the NS2B hydrophilic domain and NS3 protease domain in a noncovalent complex used for the unlinked assay. Control compound aprotinin is obtained from Thermo Scientific (#78432; Waltham, Massachusetts). Rhodamine110 substrate ([N-Cbz]-Nle-Lys-Arg-Arg-Rhod110-Arg-Arg-Lys-Nle-[N-Cbz]) was purchased from either Genscript or Bachem.
1536-well Protease (Rhodamine110 Substrate) Assay:
Briefly, 3 microL of enzyme (25 nM final concentration), in assay buffer (10 mM Tris-HCl pH 8.0 with 0.01% Tween 20) were dispensed into a 1,536-well solid-bottom black plate (Greiner Bio One, Monroe, NC). Twenty-three nL of compounds (final concentration range 7.28 nM to 114 microM) or control Aprotinin (final concentration range 3.47 nM to 114 microM) were transferred via Wako Pin-tool (Wako Automation, Richmond, VA). Samples were incubated (room temperature, protected from light) for 15 minutes followed by a 1 microL Rhodamine110 substrate addition (1.5 microM final concentration). Plates were then immediately read on a ViewLux High-throughput CCD imager (PerkinElmer, Waltham, MA) equipped with FITC fluorescence optics (480(20) nm excitation, 540(25) nm emission), then incubated (room temperature, protected from light) for 15 minutes (~15% conversion). The change in fluorescence intensity over the 15-minute reaction period was normalized against no-inhibitor and no-enzyme controls and the resulting percent inhibition data were fitted to a 4-parameter Hill equation. Aprotinin was used as intraplate control.
On to `C=C1C(=O)O[C@@H]2[C@H]1[C@H](O)C[C@]1(C)[C@@H](O)CC=C(C)[C@@H]21`, for which the Potency result is “inactive”.

Turning to `COC1CC(=O)C23C(=O)NC(CC(C)C)C2C(C)C(C)=CC3/C=C(\C)CCC(O)C1O` (stereo not given), the Potency result is “inactive”.

`O=C(NNc1ccccc1)c1ccncc1`: the Potency entry was “inactive”.

Consider `CNc1ccc([N+](=O)[O-])cc1-n1cnc(-c2ccc(C(F)(F)F)cc2)c1`, for which the Potency entry is “inactive”.

As for `O=C(Nc1cccc(C(F)(F)F)c1)c1ccccc1NCc1ccncc1`, the Potency result is “inactive”.

Turning to `N#Cc1ccc2c(c1)CCN(CCC1CCC(NC(=O)c3ccnc4ccccc34)CC1)C2` (stereo not given), the Potency entry was “inactive”.

As to `C=C1C(=O)O[C@@H]2C[C@@H](C)[C@]34C[C@]5(C(=O)O[C@H]6CC(C)=C([C@H](C)CCCO)[C@H](OC(=O)C(C)CC)[C@H]65)[C@@H](C(C)=C3C[C@@H]12)[C@H]4OC(C)=O` (stereo not given in full), the Potency entry was “inactive”.

Regarding `N#Cc1cccc(C#N)c1-c1nc2c3ccccc3c3cc(Cl)ccc3c2[nH]1`, the Potency entry was “inactive”.

In the case of `COc1ccc(C(=O)N(CCC(C)C)Cc2nc(C)c(C)n2Cc2ccccc2C)c(OC)c1`, the Potency result is “inactive”.

Take `Cc1ccc(C(=O)N2CCN(c3ccc([N+](=O)[O-])cc3)CC2)cc1Cl`: the Potency entry was “inactive”.

On to `CCCCOc1ccc(-c2cncc(C(=O)NCc3cccnc3N3CCOCC3)c2)cc1Cl`, for which the Potency entry is “inactive”.

Turning to `CC(=O)N1CCN([C@H]2CCN(C(=O)N(C)[C@H](C)c3cc(C(F)(F)F)cc(C(F)(F)F)c3)[C@@H](c3ccc(F)cc3C)C2)CC1`, the Potency entry was “inactive”.

Consider `CC(C)n1cnc2c(Nc3cccc(Cl)c3)nc(NCCO)nc21`, for which the Potency entry is “inactive”.

As to `CC1(C)CC23[C@@H]4CC(=O)[C@@H]2COC(=O)[C@@H]3CC[C@H]41`, the Potency entry is “inactive”.

For the molecule `COc1cc(N2CCOCC2)ccc1Nc1ncc(F)c(Nc2ccccc2NS(C)(=O)=O)n1`, the Potency entry is “inactive”.

In the case of `CN(C)C(=O)c1cc2cnc(Nc3ccc(N4CCNCC4)cn3)nc2n1C1CCCC1`, the Potency entry was “inactive”.

`COc1ccc(NC(=O)N2CCc3c2ccc2ccccc32)cc1N1CCN(C)CC1`: the Potency result is “inactive”.

On to `CN1CCN(C(=O)c2ccc(Nc3nccc(-c4cccs4)n3)cc2Cl)CC1`, for which the Potency result is “inactive”.

As to `CC(C)COc1ccc(CNC(=O)N(Cc2ccc(F)cc2)C2CCN(C)CC2)cc1`, the Potency entry is “inactive”.

As to `Cc1cc(N=Nc2ccc(S(=O)(=O)Nc3ccccn3)cc2)c(N)cc1O`, the Potency entry is “inactive”.

For the molecule `N#C[C@@H]1C[C@@H]2C[C@@H]2N1C(=O)[C@@H](N)C12CC3CC(CC(O)(C3)C1)C2`, the Potency entry was “inactive”.

On to `COc1cc2ncnc(Nc3ccc(Oc4ccccc4)cc3)c2cc1OC`, for which the Potency result is “inactive”.

As to `CN[C@@H]1[C@@H](O)[C@@H](O[C@@H]2[C@@H](O)[C@H](O[C@H]3O[C@@H]([C@@H](C)NC)CC[C@H]3N)[C@@H](N)C[C@H]2N)OC[C@]1(C)O`, the Potency result was “inactive”.

As to `CN(CCCNC(=O)c1ccc2nc3c(c(Cl)c2c1)CCCC3)Cc1ccccc1`, the Potency result is “inactive”.

Take `CNc1cc(OC)c(C(=O)N[C@@H]2CCN(Cc3ccccc3)[C@@H]2C)cc1Cl`: the Potency result was “inactive”.

Consider `CC(=O)Nc1ccc(C(=O)Nc2ccccc2N)cc1`, for which the Potency result is “inactive”.

Take `CC1(C)SC2C(NC(=O)[C@H](NC(=O)N3CCNC3=O)c3ccccc3)C(=O)N2C1C(=O)O` (stereo not given in full): the Potency entry is “inactive”.

On to `CC(C)c1ccc(NC(=O)C(c2ccccc2)N(C)C(=O)Cc2c[nH]c3ccccc23)cc1` (stereo not given), for which the Potency is 79.4 µM (active).

On to `O=C(c1ccc(F)c(F)c1Nc1ccc(I)cc1F)N1CC(O)(C2CCCCN2)C1` (stereo not given), for which the Potency entry is “inactive”.

Turning to `N#CCC(C1CCCC1)n1cc(-c2ncnc3[nH]ccc23)cn1` (stereo not given), the Potency result is “inactive”.

For the molecule `Fc1ccc(C2CCNC[C@H]2COc2ccc3c(c2)OCO3)cc1` (stereo not given in full), the Potency result is “inactive”.

Regarding `C[C@@H](O[C@H]1OCCN(Cc2n[nH]nc2CN(C)C)[C@H]1c1ccc(F)cc1)c1cc(C(F)(F)F)cc(C(F)(F)F)c1`, the Potency entry was “inactive”.

Consider `C=C1[C@@H](C)[C@H]2[C@H](Cc3c[nH]c4ccccc34)NC(=O)[C@]23C(=O)/C=C/C(=O)[C@H](O)/C(C)=C\[C@@H](C)C/C=C/[C@H]3[C@@H]1O`, for which the Potency result is “inactive”.

For the molecule `O=C(CCCCCCC(=O)Nc1ccc(C2OC(CSc3nc(-c4ccccc4)c(-c4ccccc4)o3)CC(c3ccc(CO)cc3)O2)cc1)NO` (stereo not given), the Potency was 39.8 µM (active).

On to `OCC(CO)(CO)NCC(O)Cn1c2ccc(Cl)cc2c2cc(Cl)ccc21` (stereo not given), for which the Potency result is “inactive”.

For the molecule `CCCCn1c(-c2ccccc2)nc(-c2ccccc2)c1CN(Cc1ccc2c(c1)OCO2)Cc1ccc2c(c1)OCO2`, the Potency result was “inactive”.

In the case of `COc1cc(O)c(C(=O)CCc2ccc(O)cc2)c(O[C@@H]2O[C@H](CO)[C@@H](O)[C@H](O)[C@H]2O)c1`, the Potency result is “inactive”.

Take `COc1ccc(-c2nc(-c3cc(C(F)(F)F)cc(C(F)(F)F)c3)n(Cc3ccc(C(N)=O)cc3)c2-c2ccc(OC)cc2)cc1`: the Potency entry was “inactive”.

With `CN(C)CC(=O)Nc1ccc2[nH]c(=O)c3ccccc3c2c1`, the Potency result was “inactive”.

Regarding `CCOc1cc(CNC2CCCC2)cc(Cl)c1OCc1ccc(Cl)cc1`, the Potency result was “inactive”.
